# Experimental data: the supplement of paper PMC6897291
# Counter-ions that a name gives are not always drawn.
# Tests used:
# U-2932 [1] = assay: growth inhibition by drug alone (1 - RLU/untreated control) (fraction); higher = stronger inhibition; details: 177Lu-lilotomab satetraxetan 0 ug/ml
# Procedure, shortened: (§1)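 A radiolabelled anti-CD37 antibody conjugate (~600 MBq/mg) was applied for 18 h at 0.5 µg/ml to RIVA and 1 µg/ml to U-2932 cells, with untreated cells run alongside. All cells were washed and seeded at 3,000 cells/well onto library-printed plates at 10/100 nM (RIVA) or 10/1,000 nM (U-2932). Growth inhibition was based on RealTime-Glo luminescence compared with untreated no-drug wells. Daily reads began on day 3 after 1 h at 37°C, with each value being 1 − RLU/mean of the 48 such wells on that plate.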
# RIVA [2] = assay: as above; details: 177Lu-lilotomab satetraxetan 0 ug/ml
# Procedure, shortened: as §1
# U-2932 [3] = assay: growth inhibition by drug plus 177Lu-lilotomab satetraxetan (1 - RLU/untreated control) (fraction); higher = stronger inhibition; details: 177Lu-lilotomab satetraxetan 1 ug/ml
# Procedure, shortened: as §1
# RIVA [4] = assay: as above; details: 177Lu-lilotomab satetraxetan 0.5 ug/ml
# Procedure, shortened: as §1
Compound,"growth inhibition by drug alone (U-2932 [1]; 10 nM, time (day): 3)","growth inhibition by drug alone (U-2932 [1]; 10 nM, time (day): 4)","growth inhibition by drug alone (U-2932 [1]; 10 nM, time (day): 5)","growth inhibition by drug alone (U-2932 [1]; 10 nM, time (day): 6)","growth inhibition by drug alone (U-2932 [1]; 1000 nM, time (day): 3)","growth inhibition by drug alone (U-2932 [1]; 1000 nM, time (day): 4)","growth inhibition by drug alone (U-2932 [1]; 1000 nM, time (day): 5)","growth inhibition by drug alone (U-2932 [1]; 1000 nM, time (day): 6)","growth inhibition by drug alone (RIVA [2]; 10 nM, time (day): 3)","growth inhibition by drug alone (RIVA [2]; 10 nM, time (day): 4)","growth inhibition by drug alone (RIVA [2]; 10 nM, time (day): 5)","growth inhibition by drug alone (RIVA [2]; 10 nM, time (day): 6)","growth inhibition by drug alone (RIVA [2]; 100 nM, time (day): 3)","growth inhibition by drug alone (RIVA [2]; 100 nM, time (day): 4)","growth inhibition by drug alone (RIVA [2]; 100 nM, time (day): 5)","growth inhibition by drug alone (RIVA [2]; 100 nM, time (day): 6)","growth inhibition by drug plus 177Lu-lilotomab satetraxetan (U-2932 [3]; 10 nM, time (day): 3)","growth inhibition by drug plus 177Lu-lilotomab satetraxetan (U-2932 [3]; 10 nM, time (day): 4)","growth inhibition by drug plus 177Lu-lilotomab satetraxetan (U-2932 [3]; 10 nM, time (day): 5)","growth inhibition by drug plus 177Lu-lilotomab satetraxetan (U-2932 [3]; 10 nM, time (day): 6)","growth inhibition by drug plus 177Lu-lilotomab satetraxetan (U-2932 [3]; 1000 nM, time (day): 3)","growth inhibition by drug plus 177Lu-lilotomab satetraxetan (U-2932 [3]; 1000 nM, time (day): 4)","growth inhibition by drug plus 177Lu-lilotomab satetraxetan (U-2932 [3]; 1000 nM, time (day): 5)","growth inhibition by drug plus 177Lu-lilotomab satetraxetan (U-2932 [3]; 1000 nM, time (day): 6)","growth inhibition by drug plus 177Lu-lilotomab satetraxetan (RIVA [4]; 10 nM, time (day): 3)","growth inhibition by drug plus 177Lu-lilotomab satetraxetan (RIVA [4]; 10 nM, time (day): 4)","growth inhibition by drug plus 177Lu-lilotomab satetraxetan (RIVA [4]; 10 nM, time (day): 5)","growth inhibition by drug plus 177Lu-lilotomab satetraxetan (RIVA [4]; 10 nM, time (day): 6)","growth inhibition by drug plus 177Lu-lilotomab satetraxetan (RIVA [4]; 100 nM, time (day): 3)","growth inhibition by drug plus 177Lu-lilotomab satetraxetan (RIVA [4]; 100 nM, time (day): 4)","growth inhibition by drug plus 177Lu-lilotomab satetraxetan (RIVA [4]; 100 nM, time (day): 5)","growth inhibition by drug plus 177Lu-lilotomab satetraxetan (RIVA [4]; 100 nM, time (day): 6)"
CCCCc1nc2cc(/C=C/C(=O)NO)ccc2n1CCN(CC)CC [SB939 (Pracinostat)],0.0917,0.0424,-0.0359,-0.128,0.935,0.941,0.959,0.973,0.107,0.0736,0.0778,0.0437,0.513,0.435,0.418,0.353,0.0531,0.113,0.137,0.186,0.95,0.96,0.973,0.982,0.656,0.663,0.693,0.699,0.817,0.85,0.868,0.876
"CN(C)CCOc1ccc(/C(=C(/CCCl)c2ccccc2)c2ccccc2)cc1 [Toremifene Citrate (Fareston, Acapodene)]",0.147,0.112,-0.00292,-0.0137,0.104,0.101,-0.00882,0.0143,0.218,0.188,0.166,-0.0195,0.0631,0.0479,0.00246,-0.0264,0.111,0.144,0.204,0.262,0.0949,0.116,0.163,0.312,0.724,0.722,0.729,0.733,0.696,0.711,0.713,0.72
COc1cc2c(cc1OC)CN(CCc1ccc(NC(=O)c3cccc4c(=O)c5cccc(OC)c5[nH]c34)cc1)CC2 [Elacridar],-0.00987,0.00491,0.00725,0.0766,0.114,0.0649,0.000978,-0.0858,-0.196,-0.178,-0.24,-0.531,-0.21,-0.258,-0.283,-0.457,-0.0285,0.00551,0.0106,0.107,0.0477,0.0502,0.0374,-0.0614,0.3,0.468,0.491,0.503,0.263,0.407,0.424,0.403
CC(C)CC(=O)Nc1n[nH]c2c1CN(C(=O)C1CCN(C)CC1)C2(C)C,0.109,0.0893,0.0354,-0.0355,0.595,0.787,0.911,0.958,0.109,0.0478,0.0236,-0.141,0.546,0.346,0.355,0.378,0.0658,0.101,0.0816,0.125,0.692,0.855,0.93,0.967,0.403,0.515,0.533,0.549,0.35,0.419,0.465,0.517
